From PubChem BioAssay (Tox21)
Where “and” joins values, the source holds several entries; their conditions need not be identical. Equal entries are not always repeated. Results filed as inconclusive are left out. Some compounds were tested as several samples or in several runs, with calls that do not always agree. Calls of active or inactive are those of the source. Unless noted, calls follow the shape of the dose curve; as a rule, active = well fitted curve in the direction sought with a large enough effect in the repeat runs; inconclusive = weak or mixed curves; inactive = no such curve, though single readings can be large; an effect the other way counts as inactive or inconclusive.

Experiments:
[1] = biological target: Thyrotropin receptor (Homo sapiens) (UniProt P16473); assay: qHTS assay to identify small molecule antagonists of the thyroid stimulating hormone receptor (TSHR) signaling pathway (AID 1259385; calls by dose curve; also: nearly all actives have a fitted effect of over 20% in size)
Summary of the method: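 TSHR-HEK293 cells (800/well) plated 18 h, then compounds with Ro20-1724 and TSH at 1.5 ng/mL final, 30 min at room temperature. cAMP quantified by HTRF (cAMP-d2/anti-cAMP-cryptate, 1 h); 15 concentrations in triplicate.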

[2] = qHTS assay to identify small molecule agonists of the estrogen receptor alpha (ER-alpha) signaling pathway in the presence of an antagonist - cell viability counter screen (AID 1259386);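 also: series mostly up to about 92 µM; cells exposed to compounds for 22 h at 37 °C before the viability read; nearly all actives have a fitted effect of over 30% in size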
Summary of the method: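 Using estrogen-depleted VM7Luc4E2 cells, the 15-concentration compound series was applied together with 10.0nM ICI-182,780 and incubated 22hr at 37C/5% CO2. Cell viability was then scored by CellTiter-Fluor.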

[3] = biological target: Progesterone receptor (Homo sapiens) (UniProt P06401); assay: qHTS assay to identify small molecule agonists of the progesterone receptor (PR) signaling pathway (AID 1346784; calls by dose curve; also: nearly all actives have a fitted effect of over 30% in size; also: potency is read from the fitted curve at half-maximal effect)
Summary of the method: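 Using charcoal-stripped serum (2%) to limit endogenous steroids, PR-UAS-bla HEK 293T cells received compounds for 16 hr at 37C after 6 hr plating; beta-lactamase FRET fluorescence was recorded following 2 hr substrate loading at room temperature.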

[4] = biological target: Progesterone receptor (Homo sapiens) (UniProt P06401); assay: qHTS assay to identify small molecule antagonists of the progesterone receptor (PR) signaling pathway (AID 1346795; active = well fitted inhibition curve with a large enough effect in the signal ratio in the repeat runs, not every such curve was filed as active; the % refers to the signal ratio; also: potency is read from the fitted curve at half-maximal effect)
Summary of the method: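 Inhibition of R5020-induced (1 nM final) beta-lactamase reporter signal in PR-UAS-bla HEK293T cells was scored by FRET fluorescence after overnight (16 hr) compound treatment.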

[5] = qHTS assay to identify small molecule antagonists of the progesterone receptor (PR) signaling pathway - cell viability counter screen (AID 1346798); also: series mostly up to about 92 µM; nearly all actives have a fitted effect of over 50% in size
Summary of the method: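 ATP content as viability readout: CellTiter-Glo luminescence, 30 min room temperature, in PR-UAS-bla HEK293T cells after 16 hr compound/R5020 treatment at 37C and 5% CO2.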

[6] = qHTS assay to identify small molecule agonists of the progesterone receptor (PR) signaling pathway - cell viability counter screen (AID 1346799; calls by dose curve; also: nearly all actives have a fitted effect of over 45% in size; also: potency is read from the fitted curve at half-maximal effect)
Summary of the method: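 Cytotoxicity in PR-bla HEK293T cells: 16 h compound, 37C; CellTiter-Glo added post-FRET read; luminescence after 30 min RT.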

[7] = qHTS assay to identify small molecule agonists of the TGF-beta/Smad signaling pathway - cell viability counter screen (AID 1346829); also: top concentration of the series differs between compounds; nearly all actives have a fitted effect of over 45% in size
Summary of the method: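 After overnight seating at 37 C and 5% CO2, reporter cells got compounds for 5 hr and FRET substrate for 2 hr; cell viability then came from CellTiter-Glo luminescence.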

[8] = qHTS assay to identify small molecule agonists of the TGF-beta/Smad signaling pathway (AID 1346859; active = well fitted activation curve with a large enough effect in the signal ratio in the repeat runs, not every such curve was filed as active; the % refers to the signal ratio; also: series mostly up to about 77 µM)
Summary of the method: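 Stable Smad binding element-beta-lactamase HEK 293T cells; 5 hr compound exposure at 37 C under 5% CO2; 2 hr room-temperature substrate step; fluorescence excited at 405 nm, collected at 460 nm and 530 nm.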

[9] = biological target: Thyrotropin-releasing hormone receptor (Homo sapiens) (UniProt P34981); assay: qHTS assay to identify small molecule antagonists of the thyrotropin-releasing hormone receptor (TRHR) signaling pathway (AID 1346877; active = well fitted inhibition curve with a large enough effect in the repeat runs, not every such curve was filed as active; also: series mostly up to about 51 µM)
Summary of the method: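 Calcium signal in dye-loaded TRHR/HEK293 cells; compounds added 5 min before TRH (1 nM final); fluorescence monitored 3 min at 1 s steps.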

[10] = biological target: Thyrotropin-releasing hormone receptor (Homo sapiens) (UniProt P34981); assay: qHTS assay to identify small molecule agonists of the thyrotropin-releasing hormone receptor (TRHR) signaling pathway (AID 1346891; calls by dose curve;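 also: HEK293 cells expressing TRHR with calcium dye readout; series mostly up to about 58 µM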)
Summary of the method: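 In 1536-format, 1500 TRHR-Hek293 cells per well grew 18 h, took up calcium dye for 2 h at 37 °C, received compound, and were read kinetically; 15-point titrations, triplicates.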

[11] = Caspase-3/7 induction in HepG2 cells by small molecules, qHTS assay (AID 1346978); also: nearly all actives have a fitted effect of over 15% in size
Summary of the method: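 Wild-type HepG2 cells, 2,000/well, settled 5 hr at 37 C and 5% CO2, then compound-treated for 17 hr; caspase-3/7 activity read by luminescent Caspase-Glo 3/7 after 30 min at room temperature.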

[12] = Caspase-3/7 induction in CHO-K1 cells by small molecules, qHTS cell viability counter screen (AID 1346979); also: nearly all actives have a fitted effect of over 35% in size; also: potency is read from the fitted curve at half-maximal effect
Summary of the method: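 To flag cytotoxic compounds, treated CHO-K1 wild-type cells were given CellTiter-Fluor at 16hr and read fluorescently after 1hr at 37C; the caspase-3/7 luminescence was measured in these same wells.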

[13] = Caspase-3/7 induction in CHO-K1 cells by small molecules, qHTS assay (AID 1346980); also: nearly all actives have a fitted effect of over 15% in size
Summary of the method: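 Wild-type CHO-K1 cells exposed to compounds for 17hr at 37 C, 5% CO2. Caspase-3/7 activity then measured by Caspase-Glo 3/7 luminescence after 30min at room temperature.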

[14] = Caspase-3/7 induction in HepG2 cells by small molecules, qHTS cell viability counter screen (AID 1346981); also: series mostly up to about 92 µM; nearly all actives have a fitted effect of over 30% in size
Summary of the method: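 After a 5-hr attachment period at 37 C and 5% CO2, wild-type HepG2 cells received compounds in DMSO. Sixteen hours later CellTiter-Fluor was dispensed and the fluorescent signal quantified after a further hour.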

[15] = biological target: Nuclear receptor subfamily 1 group I member 2 (Homo sapiens) (UniProt O75469); assay: Human pregnane X receptor (PXR) small molecule agonists, qHTS assay (AID 1346982); also: nearly all actives have a fitted effect of over 35% in size; also: potency is read from the fitted curve at half-maximal effect
Summary of the method: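 Tox21 qHTS; PXR-Luc HepG2; compounds pinned from DMSO; 24 hr, 37 C; ONE-Glo luciferase detection, 30 min room temperature.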

[16] = qHTS assay to identify small molecule antagonists of the TGF-beta/Smad signaling pathway - cell viability counter screen (AID 1346824); also: nearly all actives have a fitted effect of over 50% in size
Summary of the method: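 SBE-bla HEK 293T cells, incubated overnight, then compound plus 0.25 ng/mL TGF-beta1 (stock added) for 5 hr at 37 C. Viability was read in the same wells by CellTiter-Glo luminescence after 30 min at room temperature.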

[17] = biological target: Nuclear receptor subfamily 1 group I member 2 (Rattus norvegicus) (UniProt Q9R1A7); assay: Rat pregnane X receptor (rPXR) activation by small molecules, qHTS assay (AID 1346983); settings: rPXR luciferase reporter cells, One-Glo luminescence, 24 h; max activation: stronger effect = higher value; also: nearly all actives have a fitted effect of over 20% in size; also: potency is read from the fitted curve at half-maximal effect
Summary of the method: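 Cell-based rPXR activation assay: rPXR cells, 2,000 per well, rested 5hr at 37 C, then exposed to compounds in DMSO for 24 hr at 37 C. Luciferase activity read by One-Glo luminescence after 30 min at room temperature.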

[18] = biological target: Nuclear receptor subfamily 1 group I member 2 (Homo sapiens) (UniProt O75469); assay: CYP3A4 induction through human pregnane X receptor (PXR) by small molecules, qHTS assay (AID 1346984); also: nearly all actives have a fitted effect of over 40% in size
Summary of the method: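 Cells (DPX-2; HepG2 with PXR element plus CYP3A4-promoter luciferase) settled 5hr, then were treated 24hr at 37C. A 3hr, 3uM-final Luciferin-IPA step preceded luminescence measurement with One-Glo.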

[19] = biological target: Nuclear receptor subfamily 1 group I member 2 (Homo sapiens) (UniProt O75469); assay: Human pregnane X receptor (PXR) activation by small molecules, qHTS assay (AID 1346985); also: nearly all actives have a fitted effect of over 40% in size
Summary of the method: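 DPX-2 cells (HepG2 co-transfected with a PXR response element and a CYP3A4-promoter luciferase construct) were seeded at 2,000 per well, rested 5 hr at 37C, then exposed to DMSO-dissolved compounds for 24 hr. Activation was read as luciferase luminescence.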

[20] = Human pregnane X receptor (PXR) small molecule agonists, qHTS cell viability counter screen (AID 1346977); also: nearly all actives have a fitted effect of over 50% in size
Summary of the method: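 Readout is CellTiter-Fluor fluorescence from PXR-Luc HepG2 cells. Plated cells rested 5hr, then were treated with compounds for 24hr at 37C and 5% CO2, with reagent present during the last hour.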
% is scaled to controls: 0 for no effect and ±100 for the full control effect.

Chain of Thyrotropin receptor (Homo sapiens) (P16473 whole entry, looked up): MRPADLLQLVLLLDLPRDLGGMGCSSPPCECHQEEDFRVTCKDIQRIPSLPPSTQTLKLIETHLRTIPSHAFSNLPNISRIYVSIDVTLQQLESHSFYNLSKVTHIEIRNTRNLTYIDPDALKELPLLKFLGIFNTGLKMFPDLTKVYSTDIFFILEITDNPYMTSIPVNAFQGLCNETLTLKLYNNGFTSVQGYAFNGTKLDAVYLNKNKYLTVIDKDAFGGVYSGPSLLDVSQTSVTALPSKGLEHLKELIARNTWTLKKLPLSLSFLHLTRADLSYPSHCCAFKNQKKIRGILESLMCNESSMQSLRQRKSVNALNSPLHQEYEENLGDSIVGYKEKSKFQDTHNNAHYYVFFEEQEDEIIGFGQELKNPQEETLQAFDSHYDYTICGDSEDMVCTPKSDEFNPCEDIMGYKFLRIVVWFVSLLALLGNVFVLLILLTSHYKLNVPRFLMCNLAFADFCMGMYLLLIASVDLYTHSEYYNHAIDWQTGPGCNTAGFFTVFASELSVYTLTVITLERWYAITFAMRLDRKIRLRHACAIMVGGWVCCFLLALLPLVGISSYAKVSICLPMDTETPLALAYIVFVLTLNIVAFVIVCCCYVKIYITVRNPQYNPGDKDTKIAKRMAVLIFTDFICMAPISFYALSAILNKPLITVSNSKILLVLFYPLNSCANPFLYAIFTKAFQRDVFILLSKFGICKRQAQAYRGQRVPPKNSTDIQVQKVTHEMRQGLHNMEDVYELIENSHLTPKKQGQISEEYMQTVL
Chain of Nuclear receptor subfamily 1 group I member 2 (Rattus norvegicus) (Q9R1A7 whole entry, looked up): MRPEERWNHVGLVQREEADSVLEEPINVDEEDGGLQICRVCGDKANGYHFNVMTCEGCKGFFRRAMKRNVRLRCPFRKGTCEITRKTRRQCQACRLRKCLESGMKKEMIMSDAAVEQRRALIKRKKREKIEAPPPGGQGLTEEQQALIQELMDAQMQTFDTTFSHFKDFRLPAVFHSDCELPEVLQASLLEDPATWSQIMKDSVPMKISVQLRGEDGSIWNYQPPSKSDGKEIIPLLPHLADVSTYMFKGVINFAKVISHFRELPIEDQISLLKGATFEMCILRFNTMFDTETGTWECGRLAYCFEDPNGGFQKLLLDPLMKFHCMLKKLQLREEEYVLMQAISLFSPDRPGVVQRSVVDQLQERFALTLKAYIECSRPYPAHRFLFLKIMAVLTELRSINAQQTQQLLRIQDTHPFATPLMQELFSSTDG
Chain of Nuclear receptor subfamily 1 group I member 2 (Homo sapiens) (O75469 whole entry, looked up): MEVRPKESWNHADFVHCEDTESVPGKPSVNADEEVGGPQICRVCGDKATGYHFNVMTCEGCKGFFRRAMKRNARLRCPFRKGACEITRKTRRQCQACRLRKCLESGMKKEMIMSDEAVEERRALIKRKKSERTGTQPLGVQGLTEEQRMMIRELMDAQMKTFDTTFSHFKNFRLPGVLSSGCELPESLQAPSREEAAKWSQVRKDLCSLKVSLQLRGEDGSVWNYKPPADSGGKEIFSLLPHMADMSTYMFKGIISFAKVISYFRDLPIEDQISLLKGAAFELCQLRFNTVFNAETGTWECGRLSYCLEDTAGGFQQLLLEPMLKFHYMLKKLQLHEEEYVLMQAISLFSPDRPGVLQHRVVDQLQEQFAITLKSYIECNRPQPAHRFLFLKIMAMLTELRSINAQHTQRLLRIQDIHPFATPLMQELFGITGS
Chain of Thyrotropin-releasing hormone receptor (Homo sapiens) (P34981 whole entry, looked up): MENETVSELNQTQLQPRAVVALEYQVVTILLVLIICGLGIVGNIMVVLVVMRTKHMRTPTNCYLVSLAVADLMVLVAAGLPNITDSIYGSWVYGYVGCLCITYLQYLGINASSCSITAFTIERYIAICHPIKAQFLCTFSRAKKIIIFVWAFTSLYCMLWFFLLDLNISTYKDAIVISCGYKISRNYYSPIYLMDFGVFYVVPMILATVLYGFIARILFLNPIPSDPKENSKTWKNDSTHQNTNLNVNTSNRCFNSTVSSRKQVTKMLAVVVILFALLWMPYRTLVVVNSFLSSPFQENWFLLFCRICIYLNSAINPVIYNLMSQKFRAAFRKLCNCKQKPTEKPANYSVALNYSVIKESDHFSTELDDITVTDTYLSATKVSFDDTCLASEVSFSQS
Chain of Progesterone receptor (Homo sapiens) (P06401 whole entry, looked up): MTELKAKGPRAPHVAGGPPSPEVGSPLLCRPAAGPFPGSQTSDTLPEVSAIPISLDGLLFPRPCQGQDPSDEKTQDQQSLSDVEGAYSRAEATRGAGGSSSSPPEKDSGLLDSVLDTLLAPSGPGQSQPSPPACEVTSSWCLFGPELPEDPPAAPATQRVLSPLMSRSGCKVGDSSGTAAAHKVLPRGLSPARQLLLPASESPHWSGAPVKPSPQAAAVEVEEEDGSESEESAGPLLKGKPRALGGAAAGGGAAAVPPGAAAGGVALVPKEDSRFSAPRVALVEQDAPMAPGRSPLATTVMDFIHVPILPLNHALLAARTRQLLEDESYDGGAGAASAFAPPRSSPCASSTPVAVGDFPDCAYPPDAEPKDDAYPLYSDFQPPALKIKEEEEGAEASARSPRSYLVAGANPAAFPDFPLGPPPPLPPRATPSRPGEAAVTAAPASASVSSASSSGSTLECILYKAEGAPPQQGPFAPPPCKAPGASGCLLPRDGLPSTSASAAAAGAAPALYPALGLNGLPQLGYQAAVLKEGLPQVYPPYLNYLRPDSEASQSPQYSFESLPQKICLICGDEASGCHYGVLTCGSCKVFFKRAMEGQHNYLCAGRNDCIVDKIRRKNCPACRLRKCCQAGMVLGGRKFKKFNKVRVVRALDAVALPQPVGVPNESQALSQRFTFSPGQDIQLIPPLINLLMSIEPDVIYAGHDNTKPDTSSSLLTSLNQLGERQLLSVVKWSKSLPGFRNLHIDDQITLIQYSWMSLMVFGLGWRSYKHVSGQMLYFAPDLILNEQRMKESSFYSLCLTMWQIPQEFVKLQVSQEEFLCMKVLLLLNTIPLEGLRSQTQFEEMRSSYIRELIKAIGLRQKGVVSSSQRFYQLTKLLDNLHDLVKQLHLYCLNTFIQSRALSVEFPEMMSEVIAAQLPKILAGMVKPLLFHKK

CCC(C)OC(=O)c1ccc(O)cc1 (stereo not drawn)
active: Potency [4] 48.9 µM and 54.5 µM | Potency [15] 69 µM and 54.5 µM
inactive: Potency [1] | Potency [2] | Potency [3] | Potency [5] | Potency [6] | Potency [7] | outcome [8] | Potency [9] | Potency [10] | Potency [11] | Potency [12] | Potency [13] | Potency [14]

Brc1cc(Oc2cc(Br)c(Br)c(Br)c2Br)c(Br)c(Br)c1Br
inactive: Potency [1] | Potency [2] | Potency [3] | Potency [4] | Potency [7] | outcome [8] | Potency [9] | Potency [10] | Potency [11] | Potency [12] | Potency [13] | Potency [14]
2.18 µM (active) and inactive: Potency [6]
active: Potency [15] 9.73 µM

COc1ccc(OC)c(C(O)CNC(=O)CN)c1 (stereo not drawn)
inactive: Potency [1] | Potency [2] | Potency [4] | Potency [5] | Potency [6] | Potency [16] | Potency [7] | outcome [8] | Potency [11] | Potency [12] | Potency [13] | Potency [14] | Potency [15] | max activation [17] 1.02% | Potency [18] | Potency [19]

O=P(O)(O)O
inactive: Potency [1] | Potency [2] | Potency [4] | Potency [5] | Potency [6] | Potency [16] | Potency [7] | outcome [8] | Potency [9] | Potency [10] | Potency [20] | Potency [11] | Potency [12] | Potency [13] | Potency [14] | max activation [17] -4.8%

C=C(C)C(=O)OCCOC(=O)C(=C)C
inactive: Potency [1] | Potency [2] | Potency [4] | Potency [5] | Potency [6] | Potency [7] | outcome [8] | Potency [9] | Potency [10] | Potency [11] | Potency [12] | Potency [13] | Potency [14] | Potency [15]

C#C[C@]1(O)CC[C@H]2[C@@H]3CCc4cc(OC)ccc4[C@H]3CC[C@@]21C
active: Potency [3] 7.7 µM | Potency [12] 27.3 µM and 18.8 µM | Potency [15] 21.7 µM and 18.8 µM
inactive: Potency [1] | Potency [2] | Potency [5] | Potency [7] | outcome [8] | Potency [9] | Potency [10] | Potency [11] | Potency [13] | Potency [14] | max activation [17] 4.03% | Potency [18]

CC(C)Oc1ccc2c(=O)c(-c3ccccc3)coc2c1
inactive: Potency [1] | Potency [2] | Potency [3] | Potency [4] | Potency [16] | Potency [7] | outcome [8] | Potency [20] | Potency [11] | Potency [13] | Potency [14] | Potency [18]
active: Potency [15] 2.98 µM and 1.06 µM | Potency [17] 0.316 µM

C/C=C/C(=O)O
inactive: Potency [1] | Potency [2] | Potency [4] | Potency [5] | Potency [6] | Potency [16] | Potency [7] | outcome [8] | Potency [9] | Potency [10] | Potency [11] | Potency [12] | Potency [13] | Potency [15]
